Data: PubChem BioAssay (EPA / NIEHS)
Where “and” joins values, the source holds several entries; their conditions need not be identical. Equal values may be shown once. Records with an inconclusive call do not appear. Some structures have more than one record in an assay (separate samples or runs), and their calls can disagree. Calls of active or inactive are those of the source. Rule for the calls, unless noted: active = hit-call score of the fitted dose curve at least 0.9, where 1 is the maximum; inactive = score below 0.9.

Experiments:
[1] = CCTE_Shafer_MEA_acute_per_network_burst_electrodes_number_mean: CCTE's Neural Acute Assay for Mean Number of Electrodes in a Network Burst, Shafer Lab (AID 2284021);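 note: curves fitted for decreases only so hits reduce electrodes per burst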
How it was run: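 Cultures of rat cortex neurons were exposed on DIV 13 or 15 to compounds at 0.03-40 uM in at least three wells each. Activity over 40 min before and 40 min after exposure at 37 C gave the percent change in electrodes per network burst.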

[2] = CCTE_Shafer_MEA_acute_network_burst_percentage: CCTE's Neural Acute Assay for Percentage of Network Bursts, Shafer Lab (AID 2284022);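 note: curves fitted for loss so actives lower network burst percentage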
How it was run: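 Cortical neurons from rat were grown over microelectrode arrays and used on day 13 or 15 in vitro. Wells with at least 10 active electrodes received test chemical at 0.03-40 uM. Activity during 40 min of exposure was compared with the preceding 40-min baseline.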

[3] = CCTE_Shafer_MEA_acute_cross_correlation_HWHM: CCTE's Neural Acute Assay for Cross Correlation at Half Width at Half Maximum, Shafer Lab (AID 2284026);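 note: percent change per well from pre-dose baseline in spike cross-correlogram half width; hits are a decrease in cross-correlogram half width relative to DMSO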
How it was run: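 Primary cortex (rat), MEA, DIV 13/15; compound 0.03-40 uM; 40 min pre + 40 min post at 37 C; spike threshold 8x rms; wells need ≥10 active electrodes; endpoint = % change in cross-correlogram HWHM vs baseline, DMSO negative control.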

[4] = CCTE_Shafer_MEA_acute_synchrony_index: CCTE's Neural Acute Assay for Synchrony, Shafer Lab (AID 2284027);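 note: network synchrony index of spontaneous spiking in primary rat cortical neurons on MEAs; fitted for loss of signal so actives lower synchrony relative to DMSO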
How it was run: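 Rat cortical cultures, DIV 13/15; spikes detected at 8x rms noise, 300-5000 Hz band-pass. Compound 0.03-40 uM, ≥3 wells; 40-min pre- and post-exposure recordings, 37 C. Readout: % change in synchrony index; loss-of-signal fit vs DMSO.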

[5] = CCTE_Shafer_MEA_dev_firing_rate_mean: CCTE's Neural Network Formation Assay for Mean Firing Rate, Shafer Lab (AID 2284031);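 note: AUC of well mean spike rate recorded on DIV 5 7 9 and 12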;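 for AC50: curve fitted for loss of firing so AC50 reflects decreased mean firing rate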
How it was run: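 Read-out: spike count/recording length, averaged over active electrodes, then AUC across days 5, 7, 9, 12. Rat cortical cultures on MEA; continuous 12-day exposure, media and treatment renewed DIV 5, 9; DMSO baseline.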

[6] = CCTE_Deisenroth_AIME_384WELL_CTox_Active: Cytotoxicity Assessment (CTOX) in CCTE's 384-well Estrogen Receptor Transactivation Assay with AIME metabolic competence (metabolism positive), Deisenroth Lab (AID 2284037; active = hit-call score of the fitted dose curve at least 0.9, where 1 is the maximum;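 note: chemicals first conditioned 2 h by alginate-bound induced rat liver S9 before cells; activity means signal loss indicating cell death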)
How it was run: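 VM7Luc4E2 breast cells received medium pre-incubated 2 h with chemical over alginate microspheres holding induced male Sprague Dawley rat liver S9; viability read 24 h later by protease-substrate fluorescence. Loss of signal, bidirectional fit, 0.002–200 uM.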

[7] = CCTE_Shafer_MEA_dev_active_electrodes_number: CCTE's Neural Network Formation Assay for Number of Active Electrodes, Shafer Lab (AID 2284040; active = hit-call score of the fitted dose curve at least 0.9, where 1 is the maximum;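 for AC50: potency for loss of active electrodes versus DMSO so lower counts are hits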)
How it was run: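 Developing rat cortical networks on MEAs, exposed DIV 0–12. Value is the AUC of active-electrode counts (≥5 spikes/min) from days 5, 7, 9, 12, relative to DMSO.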

[8] = CCTE_Shafer_MEA_dev_burst_rate: CCTE's Neural Network Formation Assay for Burst Rate, Shafer Lab (AID 2284042);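 for AC50: potency for loss of burst rate below DMSO control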
How it was run: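 Developmental network assay measuring how 12-day exposure of rat cortical neuron cultures alters bursting on extracellular MEA recordings. Values are AUC of well-mean burst rate across four recording days, relative to DMSO vehicle.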

[9] = CCTE_Shafer_MEA_dev_bursting_electrodes_number: CCTE's Neural Network Formation Assay for Number of Bursting Electrodes, Shafer Lab (AID 2284043; active = hit-call score of the fitted dose curve at least 0.9, where 1 is the maximum;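 for AC50: potency is for loss of bursting electrodes relative to DMSO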)
How it was run: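 Counted: electrodes with burst rate ≥1 per 2 min in each well. Cells: primary rat cortex, 1.5 x 10^5/well, on 16-electrode MEA wells. Exposure: DIV 0–12, compound renewed DIV 5 and 9. Recording days 5, 7, 9, 12; AUC vs DMSO baseline.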

[10] = CCTE_Shafer_MEA_dev_per_burst_interspike_interval: CCTE's Neural Network Formation Assay for Burst Interspike Interval, Shafer Lab (AID 2284044);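 note: mean spike spacing inside bursts as AUC over recordings on days 5 7 9 12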;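 for AC50: potency for a decrease of within-burst interspike interval below DMSO level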
How it was run: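 Developmental network-formation MEA in primary rat cortical cultures with exposure spanning days 0–12. Within-burst ISI is averaged per well and integrated across recording days by area under the curve, with DMSO as negative control baseline.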

[11] = CCTE_Shafer_MEA_dev_burst_duration_mean: CCTE's Neural Network Formation Assay for Mean Burst Duration, Shafer Lab (AID 2284045);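 for AC50: curve fitted for loss meaning shorter burst duration than DMSO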
How it was run: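 Network-formation assay in primary rat cortical neurons; treatment spans twelve days of development. Mean burst duration per well is integrated by trapezoidal AUC and fitted in the loss-of-signal direction against DMSO baseline.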

[12] = CCTE_Shafer_MEA_dev_interburst_interval_mean: CCTE's Neural Network Formation Assay for Mean Interburst Interval, Shafer Lab (AID 2284046);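 note: well-mean interburst interval of bursting electrodes as AUC over four recording days; curve fitted for decrease in interburst interval relative to DMSO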
How it was run: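 Network formation assay in primary rat cortical cultures, exposed from DIV 0 to 12. Mean interburst interval per well, integrated as AUC over four recordings.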

[13] = CCTE_Shafer_MEA_dev_network_spike_number: CCTE's Neural Network Formation Assay for Number of Network Spikes, Shafer Lab (AID 2284048);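 note: synchronized bursts across electrodes counted on days 5 7 9 12 and integrated as AUC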;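 for AC50: fit as a loss of signal meaning fewer network spikes than DMSO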
How it was run: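 Extracellular recordings from 16-electrode wells track network formation in rat cortical cultures under continuous treatment from plating. The endpoint is network spike number, expressed as AUC across DIV 5–12 relative to DMSO vehicle.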

[14] = CCTE_Shafer_MEA_dev_network_spike_peak: CCTE's Neural Network Formation Assay for Mean Number of Electrodes in Network Spike, Shafer Lab (AID 2284049);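 for AC50: fitted for loss of signal meaning fewer electrodes in network spikes than DMSO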
How it was run: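 Continuous 12-day exposure of rat cortical cultures, starting at plating, on MEA plates. Endpoint: electrodes participating in network-spike peaks, AUC across DIV 5–12, DMSO as negative control.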

[15] = CCTE_Shafer_MEA_dev_spike_duration_mean: CCTE's Neural Network Formation Assay for Mean Spike Duration, Shafer Lab (AID 2284051);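 note: mean network spike duration pooled as area under curve over DIV 5 to 12 recordings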;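 for AC50: potency for a decrease in mean network spike duration versus DMSO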
How it was run: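 With DMSO as baseline, loss of mean network spike duration was scored from extracellular recordings of rat cortical neurons on MEA plates. Exposure spanned plating to DIV 12; the four recording days were collapsed into one AUC value.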

[16] = CCTE_Deisenroth_AIME_96WELL_CTox_Active: Cytotoxicity Assessment (CTOX) in CCTE's 96-well Estrogen Receptor Transactivation Assay with AIME metabolic competence (metabolism positive), Deisenroth Lab (AID 2284028; active = hit-call score of the fitted dose curve at least 0.9, where 1 is the maximum)
How it was run: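 Cytotoxicity in VM7Luc4E2 breast cells after 24 h exposure to medium from a 2 h metabolic pre-incubation with induced rat hepatic S9 in alginate microspheres; fluorescent live-cell protease readout, 10-point series 0.002–200 uM, n=4.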

[17] = CCTE_Deisenroth_AIME_384WELL_CTox_Inactive: Cytotoxicity Assessment (CTOX) in CCTE's 384-well Estrogen Receptor Transactivation Assay without AIME metabolic competence (metabolism negative), Deisenroth Lab (AID 2284039; active = hit-call score of the fitted dose curve at least 0.9, where 1 is the maximum;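 note: cell viability via live-cell protease substrate cleaved to fluorescent probe; cells exposed 24 h to medium preincubated 2 h with alginate-water beads without S9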)
How it was run: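 Fluorescence from a live-cell protease substrate, read after 24 h in VM7Luc4E2 cells, indicated viability. Test medium came from a 2 h AIME step without hepatic S9 (alginate-water microspheres); concentrations spanned 0.002 - 200 uM, single technical replicate per run.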

[18] = target: Estrogen receptor (Homo sapiens) (UniProt P03372); assay: CCTE_Deisenroth_AIME_384WELL_LUC_Inactive: CCTE's 384-well Estrogen Receptor Transactivation Assay without AIME metabolic competence (ERTA luciferase; metabolism negative), Deisenroth Lab (AID 2284038; active = hit-call score of the fitted dose curve at least 0.9, where 1 is the maximum;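 note: hits raise estrogen receptor luciferase signal so potencies reflect agonists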)
How it was run: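 Metabolism-negative mode: AIME lids stamped in alginate-water, no hepatic S9. 2 h chemical incubation → medium onto VM7Luc4E2 ERTA, 24 h. Readout luciferase luminescence; gain-of-signal fit vs 17beta-estradiol. Conc. 0.002 - 200 uM.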

[19] = target: Estrogen receptor (Homo sapiens) (UniProt P03372); assay: CCTE_Deisenroth_AIME_384WELL_LUC_Shift: CCTE's 384-well Estrogen Receptor Transactivation Assay with AIME metabolic competence data shift (ERTA luciferase; difference in metabolism positive and negative), Deisenroth Lab (AID 2284041);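 note: shift is response with S9 minus without S9 so positive means metabolism raised ER signal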
How it was run: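 Here, parent compounds undergo 2 h phase I metabolism by PB/BNF-induced rat S9 before 24 h transactivation in VM7Luc4E2 cells; the curve models S9-positive minus S9-negative response over a 10-point series.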

Measured: AC50

Chain of Estrogen receptor (Homo sapiens) (P03372 whole entry, looked up): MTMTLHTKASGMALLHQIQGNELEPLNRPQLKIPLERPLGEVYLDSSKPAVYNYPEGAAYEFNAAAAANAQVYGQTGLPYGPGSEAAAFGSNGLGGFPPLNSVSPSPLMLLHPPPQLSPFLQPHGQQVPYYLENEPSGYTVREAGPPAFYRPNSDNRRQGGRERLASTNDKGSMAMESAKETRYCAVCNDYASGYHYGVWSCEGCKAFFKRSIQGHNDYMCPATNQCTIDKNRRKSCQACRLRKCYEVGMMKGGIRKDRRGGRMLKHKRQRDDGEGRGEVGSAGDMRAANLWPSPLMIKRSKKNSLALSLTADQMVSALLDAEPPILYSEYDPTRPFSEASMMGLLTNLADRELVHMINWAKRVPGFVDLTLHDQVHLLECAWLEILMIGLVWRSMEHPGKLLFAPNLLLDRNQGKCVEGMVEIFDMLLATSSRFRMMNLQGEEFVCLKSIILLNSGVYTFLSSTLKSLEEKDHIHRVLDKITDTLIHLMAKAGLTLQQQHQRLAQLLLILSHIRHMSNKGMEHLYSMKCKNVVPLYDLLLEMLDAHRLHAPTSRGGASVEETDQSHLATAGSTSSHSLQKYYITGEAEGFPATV

CC(C)(OOC(C)(C)c1ccccc1)c1ccccc1
inactive: [1] | [2] | [3] | [4]

COC(=O)Nc1nc2ccccc2[nH]1
active: [7] 15.3 µM | [9] 12.5 µM | [14] 12.5 µM | [15] 12.5 µM
not listed: [16] | [17] | [18] | [19]
inactive: all other assays above

CCCCOC(=O)c1ccccc1C(=O)OCc1ccccc1
inactive: [16] | [5] | [8] | [10] | [11] | [12] | [13]
active: [1] 5 µM | [2] 8.11 µM | [3] 6.42 µM | [4] 7.33 µM | [7] 22.7 µM | [9] 50.5 µM | [14] 15.2 µM | [15] 13.6 µM

Clc1ccc(C(c2ccc(Cl)cc2)C(Cl)Cl)cc1
active: [1] 2.69 µM | [2] 7.42 µM | [3] 11.4 µM | [4] 4.76 µM | [5] 8.59 µM | [7] 4.66 µM | [8] 8.68 µM | [9] 6.19 µM | [10] 8.24 µM | [12] 8.61 µM | [13] 1.98 µM | [14] 4.03 µM | [15] 3.39 µM
inactive: [11]

O=C(N[C@H](c1ccccc1)[C@@H]1CN2CCC1CC2)c1c(Cl)ccc(C(F)(F)F)c1Cl
active: [3] 18.5 µM
inactive: [1] | [2] | [4] | [6]

CCN(CC)CCO
inactive: [1] | [2] | [3] | [4]

ClC1=C(Cl)C2(Cl)C3C(Cl)C=CC3C1(Cl)C2(Cl)Cl (stereo unspecified)
active: [1] 4.31 µM | [5] 4.54 µM | [7] 4.27 µM | [8] 2.74 µM | [9] 2.35 µM | [12] 2.32 µM | [14] 4.19 µM | [15] 4.2 µM
inactive: [2] | [3] | [4] | [10] | [11] | [13]

Cc1ccc(N)c(N)c1
inactive: [1] | [3] | [6] | [17]
active: [2] 9.87 µM | [4] 20 µM

[Cl-].[Cl-].[Hg+2]
inactive: [2]
active: [1] 24.6 µM | [3] 29.3 µM | [4] 28.2 µM | [5] 0.911 µM | [7] 0.543 µM | [8] 0.923 µM | [9] 0.539 µM | [10] 0.869 µM | [11] 0.881 µM | [12] 0.318 µM | [13] 0.444 µM | [14] 0.641 µM | [15] 0.64 µM

CC(C)COC(=O)c1ccccc1C(=O)OCC(C)C
inactive: [1] | [2] | [5] | [8] | [11] | [13]
active: [3] 5.62 µM | [4] 9.02 µM | [9] 13.8 µM | [10] 23.2 µM | [12] 12.8 µM | [14] 15.9 µM | [15] 13.7 µM

O=[N+]([O-])C(Br)(CO)CO
active: [1] 32 µM | [2] 35.8 µM | [4] 30.9 µM
inactive: [3]

CCCCCOC(=O)c1ccccc1C(=O)OCCCCC
active: [2] 26.4 µM | [3] 2.82 µM | [4] 12.4 µM | [17] 19.8 µM
inactive: [1] | [6] | [18] | [19]

O=[N+]([O-])c1ccc(Oc2ccc(Cl)cc2Cl)cc1
active: [1] 20 µM | [2] 20 µM | [3] 10.9 µM | [4] 10.9 µM
inactive: [6] | [17]

N#CC(Br)Br
inactive: [1] | [2] | [3] | [4]

c1ccc(NNc2ccccc2)cc1
active: [3] 29.7 µM | [4] 29.6 µM
inactive: [1] | [2]

CCN(CC)N=O
inactive: [1] | [2] | [3] | [4]

O=Cc1ccco1
inactive: [1] | [2] | [3] | [4]

CC(C)(O)c1cnn2c(-c3ccc(F)c(-c4c(F)cccc4C#N)c3)cnc2n1
active: [1] 20 µM | [2] 30.8 µM | [3] 3.97 µM | [4] 35.8 µM | [7] 5.55 µM | [9] 1.98 µM | [14] 1.98 µM | [15] 1.98 µM
inactive: [5] | [8] | [10] | [11] | [12] | [13]

CCC[CH2][Sn]([Cl])([CH2]CCC)[CH2]CCC
active: [1] 0.992 µM | [2] 0.243 µM | [3] 0.463 µM | [4] 237 nM and 322 nM | [5] 0.00892 µM | [7] 0.0428 µM | [8] 0.043 µM | [9] 0.0406 µM | [10] 0.0392 µM | [11] 0.0302 µM | [12] 0.0762 µM | [13] 0.0565 µM | [14] 0.0754 µM | [15] 0.0303 µM
inactive: [1] | [2] | [3]

CC(C)(C)C(O)(CCc1ccc(Cl)cc1)Cn1cncn1 (stereo unspecified)
active: [3] 20 µM | [7] 5.02 µM | [9] 5.5 µM | [13] 0.801 µM | [14] 15 µM | [15] 15 µM
not listed: [6] | [16] | [17] | [18] | [19]
inactive: all other assays above

O=P(OCCCl)(OCCCl)OCCCl
not listed: [6] | [16] | [17] | [18] | [19]
inactive: all other assays above

CCC(C)c1ccc(O)cc1 (stereo unspecified)
inactive: [1]
active: [2] 33.9 µM | [3] 30.5 µM | [4] 30.5 µM
